PMP22 txn: modulators of PMP22 gene transcription in S16 Schwann cells. S16 Pmp22-F2sN Schwann cells, FLuc/NLuc coincidence luminescence, 24 h. Potency, µM (series often up to 57.5 µM), without a hit: at the highest dose activity change, negative = inhibition, actives largely listed as inhibitors. 43,000 tested, 2% active. AID 1508649; active means clear falling dose curves in both reporters; inconclusive means both reporters move, but less clearly or upward; inactive means either reporter flat; the % is the NLuc reporter signal; further: on the % scale 0 is the no-effect control and ±100 the full control effect
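Rat S16 Pmp22-F2sN cells, 500-1,000/well in phenol red-free DMEM + 10% FBS, compound-treated 24 h (37C, 5% CO2). Luminescence: FLuc read, Stop&Glo added, NLuc read.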
mTORC1 inh: reduces mTORC1 signaling in Tsc2 and p53 null MEF cells; Tsc2-/- p53-/- MEF, phospho-rpS6 immunofluorescence/PI, 24 h; Potency, µM (top dose mostly 38.3 µM), for the others: at the top dose activity change, negative = inhibition, hits mostly inhibitors; 44,000 tested, 0.78% active;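 further: plate controls were DMSO for no effect and rapamycin for full effect; nearly all actives have a fitted effect of over 50% in size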
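Compounds act on Tsc2-/-, p53-/- fibroblasts carrying an empty vector for 24 h before fixation and dual staining for phospho-S6 and DNA (propidium iodide). Values are percentages of cells above a rapamycin-defined pS6/PI threshold.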
HTT promoter inh: HTT promoter inhibition | Potency, µM (highest dose often 57.5 µM), for the others: at the top dose activity change, negative = inhibition, most hits filed as inhibitors | 48,000 tested, 0.93% active | HEK293 HTT promoter firefly luciferase reporter, 24 h; further: nearly all actives have a fitted effect of over 50% in size
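Luminescence was read after Dual-Glo reagent and a 10 min room-temperature incubation. Values were normalized to vehicle (0% activity) and zero RLU (-100% activity). Reporter HEK293 cells had been exposed to compounds (up to 57.5 uM final) for 24 h.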
HTT-AS promoter: activates huntingtin-antisense promoter activity | HEK293 HTT-AS promoter firefly luciferase reporter, 24 h; response scale: percent change from vehicle, -100% = no light | Potency, µM (series often up to 57.5 µM), for inactives: at the highest dose activity change, positive = activation, most hits filed as activators | 48,000 tested, 0.24% active; further: nearly all actives have a fitted effect of over 55% in size
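Firefly luciferase readout (Dual-Glo, 10 min RT) after 24 h, 37 °C compound exposure (final up to 57.5 uM) of HEK293 reporter cells cultured 24 h beforehand; PTC124 at 50 uM final as control inhibitor; activity scaled vehicle 0%, zero RLU -100%.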
OvCa metastasis: blocks SKOV3ip1 adhesion and invasion in omental model. SKOV3ip1-GFP adhesion/invasion on 3D omental model, fluorescence. Potency, µM (top dose mostly 45.8 µM), without a hit: at the highest dose activity change, negative = inhibition, hits mostly inhibitors. 46,000 tested, 0.1% active. AID 1963576;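 further: plate controls were DMSO wells for no effect and tomatine positive control wells for full effect; nearly all actives have a fitted effect of over 65% in size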
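Adhesion/invasion was scored as fixed GFP-labeled SKOV3ip1 cell counts (488/509 nm), normalized to DMSO and tomatine controls. Cancer cells in serum-free medium, with four compound doses (0.36-46 umol/L), sat 2 hr at RT then 16 hr at 37 C on a 48 hr fibroblast/mesothelial/ECM culture.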
S16 F2sN tox: S16 Schwann cell cytotoxicity; 43,000 tested, 0.48% active; S16 Pmp22-F2sN Schwann cells (luciferase reporters placed in the Pmp22 gene) viability, CellTiter-Glo, 24 h; Potency, µM (top dose mostly 57.5 µM), inactives show at the highest dose activity change, negative = cytotoxicity, actives largely listed as cytotoxic; further: on the % scale 0 is the no-effect control and ±100 the full control effect; nearly all actives have a fitted effect of over 65% in size
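CellTiter-Glo counter-screen, qHTS, 1536-well. Cells: S16(c9) Pmp22-F2sN, 500-1,000/well in DMEM + 10% FBS. Cpd 23 nL pin transfer, 24 h, 37C/5% CO2. Read: luminescence, CCD imager.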
* marks the source's active call; other numbers are inactive results; [ ] = remark or other dose. A selection: hits, their analogues and other compounds. The true share with any hit is near 3.6%. Unless noted, the call rests on the fitted dose curve; in most records, active means well fitted curve in the direction sought with a large enough effect; inconclusive means small, poorly fitted or top-dose-only effect, or another doubt; inactive means no such curve, though single readings can be large; an effect the other way counts as inactive or inconclusive. Potency means the concentration at half of the fitted maximal effect.

`Oc1ccc(NCc2ccccc2OCc2ccccc2Cl)cc1` gave PMP22 txn 7µM*, mTORC1 inh -28%, HTT promoter inh -18%, HTT-AS promoter -11%, OvCa metastasis -5% and S16 F2sN tox 20µM*.
Cc1oc(-c2ccccc2F)nc1CSCC(=O)N1CCN(c2ccccc2)CC1 was read as PMP22 txn inconclusive, mTORC1 inh -10%, HTT promoter inh 22µM*, HTT-AS promoter -64%, OvCa metastasis -2% and S16 F2sN tox inconclusive.
For Cc1ccccc1Oc1nc2ccccn2c(=O)c1/C=C(\C#N)c1nc2ccccc2[nH]1 the results were PMP22 txn 20%, mTORC1 inh 9.3µM*, HTT promoter inh 6%, HTT-AS promoter -4%, OvCa metastasis 19% and S16 F2sN tox 5%.
CC(C)c1ccc(C2NC(=O)c3c(sc4c3CCN(C)C4)N2)cc1 (centres undefined) was read as PMP22 txn inconclusive, mTORC1 inh 1%, HTT promoter inh -5%, HTT-AS promoter 6%, OvCa metastasis 0% and S16 F2sN tox inconclusive.
COC(=O)[C@]12CCC(C)(C)C[C@@H]1[C@@H]1C(=O)C=C3[C@@]4(C)C=C(C#N)C(=O)C(C)(C)[C@@H]4CC[C@@]3(C)[C@]1(C)CC2 was read as HTT promoter inh inconclusive, HTT-AS promoter -87% and OvCa metastasis 2.3µM*.
For COc1ccc(COC(=O)c2[nH]c3c(c2C)C(=O)CC(c2ccc(OC)c(OC)c2)C3)cc1 (centres undefined) the results were PMP22 txn -19%, mTORC1 inh -17%, HTT promoter inh 10µM*, HTT-AS promoter -74%, OvCa metastasis inactive and S16 F2sN tox -3%.
For Cc1cc(F)ccc1NC(=O)c1csc2c1CCC(C)C2 (centres undefined) the results were PMP22 txn inconclusive, mTORC1 inh -1%, HTT promoter inh 53%, HTT-AS promoter 3.2µM*, OvCa metastasis inactive and S16 F2sN tox 0%.
For CCc1ccc(OCC(=O)Nc2ncn[nH]2)c(Br)c1 the results were PMP22 txn -13%, mTORC1 inh -4%, HTT promoter inh 54%, HTT-AS promoter 25µM*, OvCa metastasis 13% and S16 F2sN tox -3%.
Screening Cc1ccc(-n2c(=O)c3ccc(C(=O)NCc4ccco4)cc3n(Cc3ccc(Cl)cc3)c2=O)cc1 returned PMP22 txn inconclusive, mTORC1 inh 12µM*, HTT promoter inh -18%, HTT-AS promoter -17%, OvCa metastasis 0% and S16 F2sN tox inconclusive.
Screening O=c1[nH]nc(OCCCc2ccc(Cl)cc2)c(NCc2cccnc2)c1Br returned HTT promoter inh inconclusive, HTT-AS promoter -31% and OvCa metastasis -3%.
For CC(=O)N1CCCc2cc(S(=O)(=O)N3CCC(C(=O)Nc4c(C)cccc4C)CC3)ccc21 the results were PMP22 txn -13%, mTORC1 inh 1%, HTT promoter inh 20µM*, HTT-AS promoter -47%, OvCa metastasis 2% and S16 F2sN tox -1%.
`CCOc1ccc(NC(=O)CSc2nc(-c3cccs3)cc(C(F)(F)F)c2C#N)cc1` gave PMP22 txn -12%, mTORC1 inh 2%, HTT promoter inh -4%, HTT-AS promoter -5%, OvCa metastasis 4% and S16 F2sN tox 6%.
CC(Oc1ccc(Br)cc1)C(=O)Nc1ncn[nH]1 (centres undefined) was read as PMP22 txn -1%, mTORC1 inh 6%, HTT promoter inh -7%, HTT-AS promoter -7%, OvCa metastasis 5% and S16 F2sN tox -3%.
